# PGE2 EP2 inh – human EP2 receptor antagonists, primary screen, TR-FRET cAMP, C6 glioma cells; Prostaglandin E2 receptor EP2 subtype (Homo sapiens), P43116; C6 glioma cells expressing human EP2; cells stimulated with saturating PGE2; inhibition, % at 25 µM; 260,000 tested, 0.52% active;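 active = percent inhibition above 40 after rounding to a whole number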;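 also: rat C6 glioma host cells with rolipram phosphodiesterase inhibitor present; the protocol text gives 20 µM as final concentration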
# Insulin prom inh – inhibitors of insulin promoter-driven GFP, primary screen, imaging, TRM-6 cells (human fetal islet line), eGFP reporter, cell count. AID 1273, 2008. inhibition, % at 2 µM. 130,000 tested, 0.9% active. reporter expression induced with tamoxifen;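 active = inhibition above the mean plus 3 SD, with well images judged a real hit on visual review, cut at about 60% in these data, passing the limit was not always enough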
# S1P4 agonist – S1P4 receptor agonists, primary screen, cell-based. Sphingosine 1-phosphate receptor 4 (Homo sapiens), O95977. S1P4-expressing cell line, agonist reporter assay. activation, % at 4.98 µM. 220,000 tested, 0.35% active; in the data active = activation above about 11%;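 also: 0% = DMSO vehicle and 100% = reference agonist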
# S1P3 antag – S1P3 receptor antagonists, primary screen, cell-based; Sphingosine 1-phosphate receptor 3 (Homo sapiens), Q99500; inhibition, % at 4.98 µM; CHO S1P3 NFAT-BLA reporter, FRET fluorescence, antagonist mode; 170,000 tested, 0.27% active; AID 485, 2006;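 active = inhibition above the plate cutoff, the mean inhibition of test wells on that plate plus 3 SD, cut at about 28% in these data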;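 also: cells challenged with S1P at its EC80 of 0.8 µM; blue over green emission ratio from cleaved BLA substrate after 4 h stimulation; 0% = S1P-stimulated wells and 100% = unstimulated DMSO-only wells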
# Target sequence (Q99500 whole entry, looked up): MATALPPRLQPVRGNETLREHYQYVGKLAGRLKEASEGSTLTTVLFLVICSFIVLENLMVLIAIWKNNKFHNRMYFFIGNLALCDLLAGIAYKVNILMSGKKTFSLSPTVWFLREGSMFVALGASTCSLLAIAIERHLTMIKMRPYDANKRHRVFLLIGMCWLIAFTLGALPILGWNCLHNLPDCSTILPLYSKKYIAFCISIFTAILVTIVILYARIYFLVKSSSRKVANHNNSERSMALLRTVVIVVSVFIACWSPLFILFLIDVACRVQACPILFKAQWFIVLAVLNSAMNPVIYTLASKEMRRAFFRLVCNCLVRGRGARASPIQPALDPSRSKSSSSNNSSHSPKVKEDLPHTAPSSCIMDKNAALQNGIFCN
# S1P4 antag – S1P4 receptor antagonists, primary screen, cell-based. 220,000 tested, 0.26% active. inhibition, % at 4.98 µM. S1P4-expressing cells, antagonist mode, reporter read-out. AID 1510, 2009; in the data active = inhibition above about 29%;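 also: 0% = wells stimulated with agonist and 100% = vehicle wells without agonist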
# EP2 modulator – EP2 receptor modulators, cAMP readout, primary screen, cell-based, HTRF cAMP, PGE2 stimulation; EP2-expressing cells, cAMP HTRF FRET, PGE2 co-stimulation; Prostaglandin E2 receptor EP2 subtype (Homo sapiens), P43116; induction, % at 25 µM; AID 940, 2007; 260,000 tested, 0.83% active;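 active = compounds whose cAMP rise, as percent of the full-agonist control response, exceeds 60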;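 also: rat C6 glioma line stably carrying human EP2 under a CMV promoter; the protocol text gives 20 µM as final concentration; 100% = response of wells given 1 µM PGE2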
# Starred values were filed as active, the others as inactive; . = no result shown; ! = a repeat was not active. An excerpt weighted towards active compounds, which were near 2.4% of everything screened.
SMILES,PGE2 EP2 inh,Insulin prom inh,S1P4 agonist,S1P3 antag,S1P4 antag,EP2 modulator
Cc1[nH]nc2ncc(C(=O)c3ccccc3O)cc12,1,80*,1,.,-11,-9
Cc1ccc2[nH]c(=O)c(CN(CCCO)Cc3nnnn3C3CCCCC3)cc2c1,12,.,.,.,.,-28
O=C(NCc1c(Cl)cccc1Oc1ccccc1)c1ccccc1,10,.,-1,8,-1,63*
CCSc1nc2c(c(=O)n(C)c(=O)n2C)n1Cc1cccc2ccccc12,13,.,.,.,.,72*
c1ccc(-c2cc(N3CCOCC3)nc(-c3ccccc3)n2)cc1,8,.,4,-4,-14,40
OC1C[C@H]2CC[C@@H](C1)N2CCCN1c2ccccc2Sc2ccc(Cl)cc21 (stereo partly specified),47*,.,.,.,.,-16
CC(=O)Cn1nnc2sc3c(c2c1=O)CCC(C(C)(C)C)C3 (stereo unspecified),2,.,1,-20,-2,47
COc1ccc(C2=NOC(C(=O)Nc3cc(Br)ccc3O)C2)cc1OC (stereo unspecified),8,74*,-4,-30,-10,-31
CCOC(=O)Cc1csc(NC(=O)CSc2nc3ccc(C)cc3cc2C#N)n1,19,.,.,.,.,-25
CC1=NOC(=O)/C1=C\c1ccc(-c2cccc(Cl)c2)o1,109*,6,1,.,2,-35
CC(C(=O)N1CCC(c2c(S(C)(=O)=O)cnc3ncnn23)CC1)c1ccccc1 (stereo unspecified),.,.,.,.,.,-14
O=C(O)c1c2c(c(O)c3c1CN(C1CCCCC1)CO3)OCN(C1CCCCC1)C2,61*,.,.,.,.,-4
Cc1cc(SCC(=O)Nc2ncc(Cl)cc2Cl)nc2ccccc12,11,.,1,4,-12,46
Cc1cc2ccccc2c[n+]1CC(O)C[n+]1cc2ccccc2cc1C,55*,.,.,.,.,18
CO/N=C/c1ccc(Sc2ccccc2N)c([N+](=O)[O-])c1,19,-2,0,.,-10,0
Clc1ccc2c(NCc3ccccn3)ncnc2c1,8,71,1,.,12,-4
COc1cc(/C=N/Nc2ccc(Cl)c(C(=O)O)c2)ccc1OC(=O)c1cccs1,0,13,12*,-6,-15,0
c1cc2c3c(cccc3c1)NC1(CCC3(CC1)Nc1cccc4cccc(c14)N3)N2,89*,.,-1,6,21,-42
CNC[C@@H](O)c1ccc(O)c(O)c1,10,.,.,.,.,82*
Cc1cccc(C)c1NC(=O)c1c(-c2ccccc2)noc1C,8,.,1,-7,14,6
COCCNC(=O)c1ccccc1NC(=O)c1cccc([N+](=O)[O-])c1C,3,15,1,-12,-4,0
COC(=O)CSc1nc(-c2cccs2)cc(C(F)(F)F)n1,7,.,.,.,.,3
CC(C)c1n[nH]c(=S)n1C,9,.,.,.,.,-4
Nc1ccc(-c2ccc(Nc3cc(S(=O)(=O)O)c(N)c4c3C(=O)c3ccccc3C4=O)cc2)c(S(=O)(=O)O)c1,55*,.,.,.,.,-3
COc1ccc(C(OCC2CO2)c2ccc(OC)cc2)cc1 (stereo unspecified),1,77*,2,-12,-5,18
SMILES,PGE2 EP2 inh,Insulin prom inh,S1P4 agonist,S1P3 antag,S1P4 antag,EP2 modulator
CCC(CC)c1nnc(NC(=O)Cc2ccccc2OC)s1,11,.,.,.,.,14
Cc1cc2ccccc2nc1SCC(=O)c1ccccc1,9,.,.,.,.,81*
O=C(NCC1(c2ccccc2)CCCC1)C(=O)NCC1(c2ccccc2)CCCC1,2,-324,1,.,-20,19
COC(=O)C1=CN(Cc2ccc(OC)cc2)C=C(C(=O)OC)C1c1ccsc1,6,.,0,2,-2,61*
CCc1nn(CC(=O)NCC2CC2)c(=O)c2cc3oc(C)cc3n12,12,.,.,.,.,-28
CCn1c(NC(=O)c2ccco2)c(-c2ccccc2Cl)c(=O)c2ccccc21,7,90*,0,-8,-19,24
Cc1nc(C/C(=N\Nc2ccccc2)c2ccc(O)cc2O)cs1,3,.,0,-1,-24,64*
CC(C)(C)NC(=O)/C(=C/c1ccco1)c1ccccc1,5,-33,-3,.,-15,16
COc1cccc(C2(O)CCN(CCNC(=O)CN3CCCCCC3)CC2)c1,7,.,.,.,.,-14
CCN(CC)C(=O)c1ccc(NS(=O)(=O)c2ccc(/C=C/C(=O)O)cc2)cc1,9,40,0,-38,-20,16
COc1ccc(-c2nnc3n2N=C(c2ccccc2)CS3)cc1OC,.,.,.,35,.,.
CC(=O)NC(=S)Nc1ccc(NC(=O)COc2ccc(C(C)C)cc2)cc1,9,75*,1,-5,-2,19
CCc1ccc(/C=C2\Oc3ccc(C(=O)OC)cc3C2=O)cc1,5,-12,2,11,-19,22
O[C@@H](c1cc(-c2ccc(Cl)cc2)nc2ccccc12)[C@@H]1CCCCN1,13,.,.,.,.,-1
CCOC(=O)CSc1nnc(CNC(=O)c2ccc(S(=O)(=O)N3CCCC3)cc2)n1C,.,90*,-1,-12,-4,5
S=C(Nc1ccc(Br)cc1)N1CCn2cccc2C1c1cccnc1 (stereo unspecified),7,-33,0,4,-8,-97
Nc1ccc(NC(=O)c2cc3ccccc3o2)cc1,12,.,.,.,.,-79
CC(=O)N1Cc2ccccc2C(C)CC12CCCC2 (stereo unspecified),14,7,1,-2,-11,24
Cc1ccccc1Cn1c(C(=O)OC(C)C)cc2c1ccn2C,2,-60,-1,.,-5,53
Cc1ccc(C)c(OCC(=O)N2CCOCC2)c1,6,89*,-2,.,-4,-14
CN(C)CCC(=O)c1ccc2c(c1)OCO2,5,82*,0,-6,2,14
Cc1cc2nc(SCC(=O)N(C)C)c3c(c2cc1C)CCCC3,13,-9,-1,.,-14,62*
OC(CN1CCC2(CC1)CC(O)c1cc(Cl)ccc1O2)c1ccc2c(c1)CCC2 (stereo unspecified),8,.,.,.,.,-64
C=CCn1c(=O)/c(=C2/Sc3ccc(OC)cc3N2C)s/c1=C1\C(=O)N(C)C(=S)N1C,9,.,.,.,.,0
O=C(c1cccc(F)c1)n1nnc2ccccc21,2,81*,1,-23,-22,30
COc1ccc(NC(=O)CSc2nc3c(c(=O)n(C)c(=O)n3C)n2Cc2ccccc2)cc1,6,.,.,.,.,-3
CC(C)Oc1ccc(N2CC(C(=O)OCC(=O)Nc3ccccc3Cl)CC2=O)cc1 (stereo unspecified),12,.,.,.,.,-24
CCOC(=O)/C(=N\Nc1ccc(Cl)cc1)c1csc(Nc2ccccc2)n1,44*,.,2,.,10,29
O=C(O)COCC(=O)NCc1nc(-c2ccc(C(F)(F)F)cc2)no1,3,.,-2,3,-7,1
